The source of these data is PubChem BioAssay (NCATS).

In experiment [1] the target is Cytochrome P450 2D6 (Homo sapiens) (UniProt P10635). As to the kind of experiment: Cytochrome P450 family 2 subfamily D member 6 (CYP2D6) small molecule antagonists: luciferase biochemical (cell-free) qHTS assay (AID 1645840; active means well fitted curve in the direction sought with a large enough effect in the repeat runs; an effect the other way counts as inactive or inconclusive; further: nearly all actives have a fitted effect of over 55% in size; further: potency means the concentration at half of the fitted maximal effect; on activity change, negative = inhibition: on the % scale 0 is the no-effect control and ±100 the full control effect). An outline of the steps: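 P450-Glo luminescent screen: recombinant CYP2D6 enzyme–proluciferin substrate mix preincubated with compound 10 min at room temperature, then NADPH regeneration added for 1 h at room temperature. Detection reagent added for 20 min; luciferin light read as relative luminescence units.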
Sequence of Cytochrome P450 2D6 (Homo sapiens) (P10635 whole entry, looked up): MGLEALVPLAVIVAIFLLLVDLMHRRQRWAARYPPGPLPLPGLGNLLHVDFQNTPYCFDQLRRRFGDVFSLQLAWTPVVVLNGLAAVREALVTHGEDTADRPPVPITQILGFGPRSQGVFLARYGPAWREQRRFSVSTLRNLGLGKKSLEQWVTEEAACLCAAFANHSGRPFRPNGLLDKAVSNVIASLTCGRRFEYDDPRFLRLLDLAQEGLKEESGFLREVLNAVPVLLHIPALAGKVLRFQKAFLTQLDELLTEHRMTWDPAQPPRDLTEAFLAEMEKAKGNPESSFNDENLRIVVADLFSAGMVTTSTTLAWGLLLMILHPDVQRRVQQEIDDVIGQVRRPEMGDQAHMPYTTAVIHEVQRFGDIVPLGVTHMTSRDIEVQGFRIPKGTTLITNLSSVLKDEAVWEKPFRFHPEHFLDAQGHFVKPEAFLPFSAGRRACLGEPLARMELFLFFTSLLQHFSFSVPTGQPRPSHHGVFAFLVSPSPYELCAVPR
Background: In qHTS, concentration-response curves come from the screen itself.

The target in experiment [2] is Cytochrome P450 2C9 (Homo sapiens) (UniProt P11712). As to the kind of experiment: Cytochrome P450 family 2 subfamily C member 9 (CYP2C9) small molecule antagonists: luciferase biochemical (cell-free) qHTS assay (AID 1645842; active means well fitted curve in the direction sought with a large enough effect in the repeat runs; an effect the other way counts as inactive or inconclusive; further: nearly all actives have a fitted effect of over 55% in size; further: potency means the concentration at half of the fitted maximal effect; on activity change, negative = inhibition: on the % scale 0 is the no-effect control and ±100 the full control effect). A digest of the protocol:
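Luminescence, after 20 min with luciferin detection reagent, reflected CYP2C9 turnover during a 1 h NADPH-driven reaction at 37C. Enzyme-substrate mix contained 0.4% bovine serum albumin and was preincubated with compound 10 min at room temperature.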

Experiment [3] can be described thus: Primary redox qHTS assay for identification of artifact compounds. (AID 1845223).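 Further: 0% = DMSO and 100% = reference compound.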 An outline of the steps:
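Amplex Red (25 uM) and HRP (250 mU/mL) in HBSS, with compounds for 15 min, then 250 uM DTT for 30 min, room temperature, dark. Fluorescence 525/598 nm read; normalized to DMSO and 10 uM DA3003; Hill fit.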

Experiment [4] in a line: qHTS drug screen for cell cycle checkpoint inhibitors in PARPi-resistant BRCA-mutant ovarian cancer cell lines. (AID 1963452; calls by dose curve). The following applies: PEO1/OlaR viability, CellTiter-Glo luminescence, 96 h, stronger effect = lower value. A digest of the protocol: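 PEO1, PEO4 and PEO1/OlaR ovarian cancer cells, 600 per well, exposed 96 h at 37C to a dilution series. Viability read by CellTiter-Glo luminescence, normalized to DMSO and empty wells; activity summarized as Z-AUC.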

The next experiment deals with KB-3-1. The experiment in a line: Cytotoxic Profiling of Annotated Libraries Using Quantitative High-Throughput Screening (AID 1296008). Further: nearly all actives have a fitted effect of over 60% in size. Further: potency means the concentration at half of the fitted maximal effect. On max response: on the % scale 0 is the no-effect control and ±100 the full control effect. The following applies: Five cell lines viability, CellTiter-Glo ATP luminescence, 48-72 h; max response: stronger effect = lower value. An outline of the steps: (§1)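 Cytotoxicity was measured as CellTiter-Glo ATP luminescence, read after 10 min at room temperature. Compound treatment of the cells lasted 48 or 72 hr at 37 degrees Celsius in a qHTS format.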
A general note: Cellular ATP, detected with luciferase, serves as a proxy for viable cell number.

Another experiment relates to HeLa. The experiment in a line: Primary qHTS to identify gynecologic anti-cancer compounds using libraries of approved drugs and bioactive compounds (AID 1345084). Further: nearly all actives have a fitted effect of over 55% in size. Further: potency means the concentration at half of the fitted maximal effect. The following applies: Gynecologic cancer cell panel viability, ATPlite luminescence, 48 h; series mostly up to 57.5 µM. A digest of the protocol: (§2)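 Measured: luminescence after ATPlite addition (15 min, RT). Exposure: 48 h, 37 C, 5% CO2.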

In a further experiment the test system is SKOV3. The description is as above. The following applies: Gynecologic cancer cell panel viability, ATPlite luminescence, 48 h; series mostly up to 57.5 µM. An outline of the steps: as §2
Experiment [5] is described as follows: P-glycoprotein substrates identified in KB-3-1 adenocarcinoma cell line, qHTS therapeutic library screen (AID 1346986). Further: nearly all actives have a fitted effect of over 60% in size. An outline of the steps:
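Cells seeded 500/well in DMEM/10% FCS; compounds pinned in dose-response; 72 h incubation; CellTiter-Glo added, 5 min, luminescence. KB-8-5-11 run ±tariquidar to test reversal of P-gp resistance.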

Experiment [6] is described as follows: P-glycoprotein substrates identified in KB-8-5-11 adenocarcinoma cell line, qHTS therapeutic library screen (AID 1346987). Further: nearly all actives have a fitted effect of over 65% in size. Further: potency means the concentration at half of the fitted maximal effect. An outline of the steps:
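Steps: plate 500 KB-8-5-11 cells/well in DMEM + 10% FCS (colchicine removed); pin compounds in dose-response; incubate 72 h, 37 degree C, 5% CO2; add CellTiter-Glo, 5 min; read luminescence.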

Experiment [7] in a line: Primary qHTS for inhibitors of nuclear receptor binding SET domain protein 2 (NSD2) in an isogenic RCH-ACV NSD2 p.E1099K mutant (9B) (AID 1645876). Further: nearly all actives have a fitted effect of over 70% in size. Further: potency means the concentration at half of the fitted maximal effect.
Experiment [8] in a line: Primary qHTS for inhibitors of nuclear receptor binding SET domain protein 2 (NSD2) in an RCH-ACV wild type WT cells (2C) (AID 1645877). Further: nearly all actives have a fitted effect of over 70% in size. Further: potency means the concentration at half of the fitted maximal effect.
The next experiment has as its system CRL-7250. As to the kind of experiment: qHTS assay to identify novel small-molecules to repurpose for Merkel cell carcinoma treatment (AID 1296009). Further: nearly all actives have a fitted effect of over 60% in size. Conditions: MCC and control cell lines, CellTiter-Glo viability, 72 h; series mostly up to 92 µM. A digest of the protocol: (§3)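 72 hr, 37 degree celsius; NPC 8-pt / MIPE 11-pt dose response; compound pinned in DMSO; CellTiter-Glo, 10 min RT, luminescence; normalized to no-cell and DMSO controls.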

Another experiment deals with HEK293. As to the kind of experiment: Cytotoxic Profiling of Annotated Libraries Using Quantitative High-Throughput Screening (AID 1296008). Further: nearly all actives have a fitted effect of over 60% in size. Further: potency means the concentration at half of the fitted maximal effect. On max response: on the % scale 0 is the no-effect control and ±100 the full control effect. The following applies: Five cell lines viability, CellTiter-Glo ATP luminescence, 48-72 h; max response: stronger effect = lower value. A digest of the protocol: as §1
For experiment [9], the system named is HaCat. The experiment is described as above. Conditions: Five cell lines viability, CellTiter-Glo ATP luminescence, 48-72 h; max response: stronger effect = lower value. A digest of the protocol: as §1
Experiment [10] has as its system HACAT. As to the kind of experiment: qHTS assay to identify novel small-molecules to repurpose for Merkel cell carcinoma treatment (AID 1296009). Further: nearly all actives have a fitted effect of over 60% in size. Conditions: MCC and control cell lines, CellTiter-Glo viability, 72 h; at 44.8 µM (top of the series) unless noted. An outline of the steps: as §3
Another experiment concerns NIH3T3. Described as above. Conditions: MCC and control cell lines, CellTiter-Glo viability, 72 h; at 44.8 µM (top of the series) unless noted. An outline of the steps:
as §3

Experiment [11] deals with Catechol O-methyltransferase (Homo sapiens) (UniProt P21964). As to the kind of experiment: Confirmatory Screen for Target Class Profiling of Small Molecule Inhibitors of Methyltransferases (AID 1745852). The following applies: MTase-Glo luminescence, SAH detection, recombinant enzyme; measured here: COMT max response; stronger effect = lower value.
Sequence of Catechol O-methyltransferase (Homo sapiens) (P21964 whole entry, looked up): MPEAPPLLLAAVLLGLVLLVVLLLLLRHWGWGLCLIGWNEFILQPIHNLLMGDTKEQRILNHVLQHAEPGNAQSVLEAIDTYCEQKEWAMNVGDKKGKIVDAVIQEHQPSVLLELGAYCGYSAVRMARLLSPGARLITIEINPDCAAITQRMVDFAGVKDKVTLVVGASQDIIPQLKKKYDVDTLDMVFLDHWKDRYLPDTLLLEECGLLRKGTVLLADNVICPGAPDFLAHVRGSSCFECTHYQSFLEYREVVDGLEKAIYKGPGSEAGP
Experiment [12] deals with Guanidinoacetate N-methyltransferase (Homo sapiens) (UniProt Q14353). The experiment is described as above. The following applies: activity change, negative = inhibition: at 57.3 µM (top of the series) unless noted.
The target in experiment [13] is Nicotinamide N-methyltransferase (Homo sapiens) (UniProt P40261). Described as above. The following applies: MTase-Glo luminescence, SAH detection, recombinant enzyme; measured here: NNMT max response; stronger effect = lower value.
Sequence of Nicotinamide N-methyltransferase (Homo sapiens) (P40261 whole entry, looked up): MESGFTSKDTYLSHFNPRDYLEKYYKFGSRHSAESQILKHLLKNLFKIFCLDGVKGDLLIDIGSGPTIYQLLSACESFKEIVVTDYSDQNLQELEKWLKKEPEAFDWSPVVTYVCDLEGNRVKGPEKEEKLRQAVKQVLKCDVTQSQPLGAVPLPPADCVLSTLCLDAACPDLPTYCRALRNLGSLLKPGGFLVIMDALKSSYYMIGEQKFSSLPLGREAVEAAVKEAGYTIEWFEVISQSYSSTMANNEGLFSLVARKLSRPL
Experiment [14] deals with Phenylethanolamine N-methyltransferase (Homo sapiens) (UniProt P11086). The experiment is described as above. The following applies: MTase-Glo luminescence, SAH detection, recombinant enzyme; measured here: PNMT max response; stronger effect = lower value.
Sequence of Phenylethanolamine N-methyltransferase (Homo sapiens) (P11086 whole entry, looked up): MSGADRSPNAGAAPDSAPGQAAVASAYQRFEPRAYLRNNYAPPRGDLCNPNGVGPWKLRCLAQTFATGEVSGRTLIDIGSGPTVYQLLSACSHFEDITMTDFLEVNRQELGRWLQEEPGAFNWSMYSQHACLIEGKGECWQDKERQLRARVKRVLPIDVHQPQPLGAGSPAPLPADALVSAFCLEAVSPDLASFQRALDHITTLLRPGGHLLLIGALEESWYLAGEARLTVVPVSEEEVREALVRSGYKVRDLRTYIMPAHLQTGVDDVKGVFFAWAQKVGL
The mark [15] stands for this setting: measured here: PEO1 parental Z-AUC.

Inconclusive results are not listed. Calls of active or inactive are those of the source. Unless noted, the call rests on the fitted dose curve; in most records, active means well fitted curve in the direction sought with a large enough effect; inconclusive means small, poorly fitted or top-dose-only effect, or another doubt; inactive means no such curve, though single readings can be large; an effect the other way counts as inactive or inconclusive.

Sequence of Cytochrome P450 2C9 (Homo sapiens) (P11712 whole entry, looked up): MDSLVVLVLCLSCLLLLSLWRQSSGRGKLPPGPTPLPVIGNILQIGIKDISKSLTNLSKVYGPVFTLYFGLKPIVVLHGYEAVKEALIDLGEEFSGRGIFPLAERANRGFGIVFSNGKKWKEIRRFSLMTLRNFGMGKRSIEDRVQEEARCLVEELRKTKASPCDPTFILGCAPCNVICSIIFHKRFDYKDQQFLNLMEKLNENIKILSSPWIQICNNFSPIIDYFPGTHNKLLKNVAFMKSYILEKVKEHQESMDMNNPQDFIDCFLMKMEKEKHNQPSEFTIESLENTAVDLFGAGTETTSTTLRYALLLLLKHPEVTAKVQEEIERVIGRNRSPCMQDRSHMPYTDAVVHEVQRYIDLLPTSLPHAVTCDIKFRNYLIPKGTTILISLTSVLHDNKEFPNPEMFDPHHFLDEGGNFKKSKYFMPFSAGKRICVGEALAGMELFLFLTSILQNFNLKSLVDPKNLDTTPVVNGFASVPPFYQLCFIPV

As to `C[C@H](Nc1ncnc2nc[nH]c12)c1nc2ccc(F)cc2c(=O)n1-c1ccccc1`, the Potency is 15.1 µM (active) in experiment [1] and 12 µM (active) in experiment [2]. Also, the Potency result (in experiment [3]; in the experiment with HeLa; in the experiment on SKOV3) was “inactive” throughout. Moreover, the Z-AUC was 0.252 (inactive) in experiment [4], 0.609 in [4] (setting [15]) and 0.915 in experiment [4] (measured here: PEO4 Z-AUC). In addition, the max response in the experiment with KB-3-1 was -3.18% (inactive).

Turning to `CCC1CC2CN3CCc4c([nH]c5ccccc45)C(C(=O)OC)(C2)C13` (stereo unspecified), the Potency result in [5], in experiment [6], in experiment [7], in experiment [8] and in experiment [3] was “inactive” each time. In addition, the outcome in the experiment on KB-3-1 is “inactive”.

For the molecule `CO[C@H]1C[C@H](O[C@H]2CC[C@]3(CO)[C@H]4CC[C@]5(C)[C@@H](C6=CC(=O)OC6)CC[C@]5(O)[C@@H]4CC[C@]3(O)C2)O[C@H](C)[C@H]1O`, the Potency was 0.0224 µM (active) in experiment [6]; 0.0502 µM (active) in experiment [7]; 0.0796 µM (active) in experiment [8]; 0.224 µM (active) in the experiment on KB-3-1; 0.199 µM (active) with HeLa; 0.158 µM (active) with SKOV3. Also, the Potency entry in experiment [3] was “inactive”.

In the case of `O=C1CN=C(c2cccc(Br)c2)c2oc3ccccc3c2N1`, the Potency in experiment [6] is 14.6 µM (active); in [2], 10.7 µM (active); in experiment [7], 9.16 µM (active); in experiment [8] it was 6.49 µM (active). In addition, the Potency entry (in experiment [1]; with CRL-7250) was “inactive” throughout.

On to `COc1ccc(CCNCc2ccc(OC)c3ccccc23)cc1`, for which the Potency was 14.5 µM (active) in [7] and 16.3 µM (active) in experiment [8]. Besides, the Potency entry (in experiment [3]; in the experiment on HeLa; in the experiment with SKOV3) was “inactive” each time. Further, the max response in the experiment with KB-3-1 was -13.8% (inactive).

In the case of `NC(=O)[C@@H](CC1CC1)[C@@H](CCC(F)(F)F)C(=O)N[C@H]1N=C(c2ccccc2)c2cccc(F)c2NC1=O`, the Potency entry (in experiment [6]; in [1]; in [7]; in experiment [8]; in [3]; in the experiment with HeLa) was “inactive” in each case. The Potency entry with SKOV3 was “inactive”. In addition, the Z-AUC is -1.08 (inactive) in [4], -0.643 in [4] (setting [15]) and -1.43 in experiment [4] (measured here: PEO4 Z-AUC). The max response is 0.706% (inactive) in the experiment on HEK293, -25% (inactive) with HaCat [9] and 4.24% (inactive) in the experiment on KB-3-1.

In the case of `Cc1ccc(Cn2nc(C(=O)N[C@@H]3C(C)(C)[C@@H]4CC[C@@]3(C)C4)cc2-c2ccc(Cl)c(C)c2)cc1`, the Potency result (in [6]; in experiment [1]; in experiment [7]; in experiment [8]; in experiment [3]; in the experiment on HeLa) was “inactive” throughout. Moreover, in the experiment with SKOV3, the Potency result was “inactive”. Besides, in experiment [2], the Potency was 2.68 µM (active). Further, in the experiment with KB-3-1, the max response was 0.44% (inactive).

Turning to `COc1cc2c(cc1O)C1(C)CCC(O)C(C)(C)C1CC2=O` (stereo unspecified), the Potency result (in experiment [5]; in experiment [6]; in experiment [7]; in experiment [8]; in experiment [3]; in the experiment on SKOV3) was “inactive” each time. Also, in the experiment on HEK293, the max response is -7.2% (inactive). The outcome in the experiment with HaCat [9], with KB-3-1, in the experiment on HACAT [10] and in the experiment on NIH3T3 was “inactive” each time.

Turning to `Cc1[nH]c2ccc(Cl)cc2c1CCN(C)C`, the Potency result in [6], in experiment [2] and in experiment [7] was “inactive” in each case. In addition, the Potency in [1] is 3.38 µM (active). Further, the activity in experiment [11] is -4.16%; in [13] it was -4.68%; in experiment [14], -3.11%. The activity change, negative = inhibition in experiment [12] was -1.82%. Further, the max response in the experiment on KB-3-1 was 3.8% (inactive). Further, the outcome in the experiment with NIH3T3 was “inactive”.

As to `CCOC(=O)c1ccc(-c2ccc(OC(=O)N(C)Cc3cccc(-c4ccncc4)c3)cc2)cc1`, the results for the Potency (in experiment [1]; in [2]; in the experiment on HEK293) were 6.74 µM (active), 0.952 µM (active) and 9.2 µM (active), respectively. Moreover, the Potency result (in experiment [7]; in [8]; in [3]; in the experiment with SKOV3) was “inactive” each time. For the same molecule, the values for the max response in the experiment on HaCat [9] and in the experiment with KB-3-1 were -8.03% (inactive) and 1.19% (inactive), respectively.
